Reference: paper PMC7862700, “An all-to-all approach to the identification of sequence-specific readers for epigenetic DNA modifications on cytosine”

Tests used:
Assay in all cases: DAPPL (digital affinity profiling via proximity ligation, sequencing); 10 mM Tris-HCl pH 7.5, 50 mM NaCl, 1 mM DTT, 4% glycerol, room temperature, 30 min; GST-TFs on glutathione beads, 16-mer random dsDNA library, 0.1% formaldehyde crosslink after washing; high values mean tight binding
FLI1 = target: T1, FLI1 (Homo sapiens, UniProt Q01543 1-452); conditions: protein: recombinant; tags: N-terminal GST; dsDNA, one strand shown
T1 sequence: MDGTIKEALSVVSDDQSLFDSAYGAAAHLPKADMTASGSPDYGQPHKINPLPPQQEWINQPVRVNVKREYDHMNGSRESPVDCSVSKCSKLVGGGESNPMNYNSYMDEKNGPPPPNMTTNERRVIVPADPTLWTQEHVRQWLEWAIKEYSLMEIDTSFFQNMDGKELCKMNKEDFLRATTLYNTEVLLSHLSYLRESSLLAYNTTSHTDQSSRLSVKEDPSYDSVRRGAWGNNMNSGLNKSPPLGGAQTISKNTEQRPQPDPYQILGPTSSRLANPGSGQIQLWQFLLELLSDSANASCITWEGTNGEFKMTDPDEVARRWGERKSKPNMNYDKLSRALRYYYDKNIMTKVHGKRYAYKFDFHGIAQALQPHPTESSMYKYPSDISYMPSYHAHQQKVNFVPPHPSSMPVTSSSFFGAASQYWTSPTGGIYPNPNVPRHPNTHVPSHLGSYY
In short: (§1)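 The binding signal reported is, for every hexamer, its read frequency for a factor over its read frequency for the tag-only sample. Reads came from pools of yeast-expressed, GST-fused human transcription factors on glutathione beads, barcoded with DNA and mixed with that sample, which were incubated with 200 nmole of a random double-stranded 16-mer DNA library in Tris/NaCl/DTT/glycerol buffer at room temperature for 30 min. After washing, the pools were crosslinked with 0.1% formaldehyde, proximity-ligated with BsaI/T4 ligase for 1 h at 37 °C, PCR-amplified and sequenced on an Illumina NextSeq500.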

ELK1 = target: T2, ELK1 (Homo sapiens, UniProt P19419 1-428); conditions: protein: recombinant; tags: N-terminal GST; dsDNA, one strand shown
T2 sequence: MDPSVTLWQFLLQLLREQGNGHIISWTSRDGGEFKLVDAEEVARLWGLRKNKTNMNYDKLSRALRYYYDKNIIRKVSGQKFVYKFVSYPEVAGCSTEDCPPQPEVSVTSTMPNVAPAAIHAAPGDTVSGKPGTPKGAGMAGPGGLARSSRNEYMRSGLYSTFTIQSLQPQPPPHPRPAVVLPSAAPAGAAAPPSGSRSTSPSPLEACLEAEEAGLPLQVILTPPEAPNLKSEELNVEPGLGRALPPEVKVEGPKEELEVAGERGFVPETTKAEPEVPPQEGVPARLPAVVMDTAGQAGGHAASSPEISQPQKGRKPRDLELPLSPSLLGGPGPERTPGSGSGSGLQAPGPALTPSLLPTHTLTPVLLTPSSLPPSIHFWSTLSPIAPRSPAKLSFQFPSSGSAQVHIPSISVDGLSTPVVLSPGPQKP
In short: as §1

GABPA = target: T3, GABPA (Homo sapiens, UniProt Q06546 1-454); conditions: protein: recombinant; tags: N-terminal GST; dsDNA, one strand shown
T3 sequence: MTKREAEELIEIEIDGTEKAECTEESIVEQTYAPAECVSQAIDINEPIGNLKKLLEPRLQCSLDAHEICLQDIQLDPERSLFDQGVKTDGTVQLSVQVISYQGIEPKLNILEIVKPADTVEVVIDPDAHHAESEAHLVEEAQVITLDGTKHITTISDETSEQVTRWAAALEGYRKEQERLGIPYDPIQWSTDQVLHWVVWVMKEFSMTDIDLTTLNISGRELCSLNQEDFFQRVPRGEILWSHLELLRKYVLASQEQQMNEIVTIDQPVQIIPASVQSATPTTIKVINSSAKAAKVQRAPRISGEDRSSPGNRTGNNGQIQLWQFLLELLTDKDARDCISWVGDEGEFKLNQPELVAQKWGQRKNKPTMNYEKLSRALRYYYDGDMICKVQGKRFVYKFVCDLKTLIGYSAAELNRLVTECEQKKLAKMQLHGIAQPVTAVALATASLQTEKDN
In short: as §1

ERG = target: T4, ERG (Homo sapiens, UniProt P11308 1-479); conditions: protein: recombinant; tags: N-terminal GST; dsDNA, one strand shown
T4 sequence: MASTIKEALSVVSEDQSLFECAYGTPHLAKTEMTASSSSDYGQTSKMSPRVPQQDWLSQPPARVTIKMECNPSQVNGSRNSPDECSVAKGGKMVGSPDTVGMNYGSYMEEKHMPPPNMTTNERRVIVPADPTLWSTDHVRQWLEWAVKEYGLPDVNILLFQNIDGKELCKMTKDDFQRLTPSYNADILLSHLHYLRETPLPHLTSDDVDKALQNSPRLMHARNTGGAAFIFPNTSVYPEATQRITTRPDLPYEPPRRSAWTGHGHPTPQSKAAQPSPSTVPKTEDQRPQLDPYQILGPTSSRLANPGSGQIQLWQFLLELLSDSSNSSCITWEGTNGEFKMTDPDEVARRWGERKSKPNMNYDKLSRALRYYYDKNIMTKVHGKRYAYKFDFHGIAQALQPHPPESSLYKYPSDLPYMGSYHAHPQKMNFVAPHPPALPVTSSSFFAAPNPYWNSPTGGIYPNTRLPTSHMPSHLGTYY
In short: as §1

ELF1 = ELF1 (Homo sapiens, UniProt P32519 1-619); conditions: protein: recombinant; tags: N-terminal GST; dsDNA, one strand shown
Sequence of ELF1 (P32519 whole entry): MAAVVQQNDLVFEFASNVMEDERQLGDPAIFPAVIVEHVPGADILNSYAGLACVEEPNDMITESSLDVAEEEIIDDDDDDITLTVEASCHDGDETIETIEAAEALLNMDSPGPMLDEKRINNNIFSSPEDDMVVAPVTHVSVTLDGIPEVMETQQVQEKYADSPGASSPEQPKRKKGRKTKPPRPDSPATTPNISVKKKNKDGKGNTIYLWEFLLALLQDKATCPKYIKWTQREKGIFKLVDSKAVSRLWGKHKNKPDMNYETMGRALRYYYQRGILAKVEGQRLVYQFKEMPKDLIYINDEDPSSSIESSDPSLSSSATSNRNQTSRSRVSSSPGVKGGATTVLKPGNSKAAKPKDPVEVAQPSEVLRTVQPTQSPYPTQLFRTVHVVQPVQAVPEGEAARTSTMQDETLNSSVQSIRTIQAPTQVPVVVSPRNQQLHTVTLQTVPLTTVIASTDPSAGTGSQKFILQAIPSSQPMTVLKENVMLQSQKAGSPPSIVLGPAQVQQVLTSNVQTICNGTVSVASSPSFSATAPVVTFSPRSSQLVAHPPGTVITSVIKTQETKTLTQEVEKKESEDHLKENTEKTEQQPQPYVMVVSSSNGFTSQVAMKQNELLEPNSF
In short: as §1

EHF = target: T5, EHF (Homo sapiens, UniProt Q9NZC4 1-300); conditions: protein: recombinant; tags: N-terminal GST; dsDNA, one strand shown
T5 sequence: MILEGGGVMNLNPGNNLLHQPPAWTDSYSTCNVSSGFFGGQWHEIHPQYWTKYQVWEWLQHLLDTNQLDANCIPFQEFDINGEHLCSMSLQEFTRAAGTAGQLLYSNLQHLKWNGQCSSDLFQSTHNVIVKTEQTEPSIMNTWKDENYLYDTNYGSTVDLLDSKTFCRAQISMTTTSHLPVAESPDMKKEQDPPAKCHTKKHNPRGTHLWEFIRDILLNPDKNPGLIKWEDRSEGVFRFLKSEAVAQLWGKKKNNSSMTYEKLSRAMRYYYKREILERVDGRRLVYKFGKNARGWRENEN
In short: as §1

SPI1 = SPI1 (Homo sapiens, UniProt P17947 1-270); conditions: protein: recombinant; tags: N-terminal GST; dsDNA, one strand shown
In short: as §1

SPIB = SPIB (Homo sapiens, UniProt Q01892 1-262); conditions: protein: recombinant; tags: N-terminal GST; dsDNA, one strand shown
Sequence of SPIB (Q01892 whole entry): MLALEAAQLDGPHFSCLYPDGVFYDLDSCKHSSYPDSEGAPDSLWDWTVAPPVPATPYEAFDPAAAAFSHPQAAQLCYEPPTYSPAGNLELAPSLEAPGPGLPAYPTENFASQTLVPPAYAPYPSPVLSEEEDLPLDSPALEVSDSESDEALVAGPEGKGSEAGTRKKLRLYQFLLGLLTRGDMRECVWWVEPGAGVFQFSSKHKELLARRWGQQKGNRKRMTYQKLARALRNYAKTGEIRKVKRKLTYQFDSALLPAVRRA
In short: as §1

ELK3 = target: T6, ELK3 (Homo sapiens, UniProt P41970 1-407); conditions: protein: recombinant; tags: N-terminal GST; dsDNA, one strand shown
T6 sequence: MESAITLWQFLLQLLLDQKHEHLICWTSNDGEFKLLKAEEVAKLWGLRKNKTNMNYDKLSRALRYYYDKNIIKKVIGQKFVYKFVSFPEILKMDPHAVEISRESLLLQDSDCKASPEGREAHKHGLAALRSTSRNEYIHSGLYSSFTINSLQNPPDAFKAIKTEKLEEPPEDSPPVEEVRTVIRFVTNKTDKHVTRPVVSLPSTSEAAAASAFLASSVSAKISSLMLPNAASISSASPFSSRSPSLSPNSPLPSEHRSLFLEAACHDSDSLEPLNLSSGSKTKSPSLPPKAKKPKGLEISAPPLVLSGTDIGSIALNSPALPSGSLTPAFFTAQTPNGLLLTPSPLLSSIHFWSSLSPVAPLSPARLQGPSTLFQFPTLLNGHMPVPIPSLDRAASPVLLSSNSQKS
In short: as §1

FEV = target: T7, FEV (Homo sapiens, UniProt Q99581 1-238); conditions: protein: recombinant; tags: N-terminal GST; dsDNA, one strand shown
T7 sequence: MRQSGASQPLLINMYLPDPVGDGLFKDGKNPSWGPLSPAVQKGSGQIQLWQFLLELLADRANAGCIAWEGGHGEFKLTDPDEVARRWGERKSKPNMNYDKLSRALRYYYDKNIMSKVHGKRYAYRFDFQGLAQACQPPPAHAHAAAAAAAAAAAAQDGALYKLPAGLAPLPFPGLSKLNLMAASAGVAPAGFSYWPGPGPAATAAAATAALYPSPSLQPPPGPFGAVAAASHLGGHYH
In short: as §1

ETV5 = ETV5 (Homo sapiens, UniProt P41161 1-510); conditions: protein: recombinant; tags: N-terminal GST; dsDNA, one strand shown
Sequence of ETV5 (P41161 whole entry): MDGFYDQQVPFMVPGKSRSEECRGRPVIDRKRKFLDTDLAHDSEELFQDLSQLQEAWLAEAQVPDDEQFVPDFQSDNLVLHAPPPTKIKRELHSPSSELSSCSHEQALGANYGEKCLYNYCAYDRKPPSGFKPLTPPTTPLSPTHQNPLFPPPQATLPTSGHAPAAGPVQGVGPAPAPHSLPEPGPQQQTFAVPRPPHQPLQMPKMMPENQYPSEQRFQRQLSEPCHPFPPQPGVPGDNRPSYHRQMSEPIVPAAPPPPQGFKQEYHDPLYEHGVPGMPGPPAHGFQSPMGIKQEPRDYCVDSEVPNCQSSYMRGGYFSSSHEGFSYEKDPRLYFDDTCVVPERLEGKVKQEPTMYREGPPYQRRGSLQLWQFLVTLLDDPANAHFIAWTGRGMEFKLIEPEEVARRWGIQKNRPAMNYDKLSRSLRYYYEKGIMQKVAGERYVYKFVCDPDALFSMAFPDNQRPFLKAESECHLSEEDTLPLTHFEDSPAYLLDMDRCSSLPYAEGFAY
In short: as §1

HSF1 = HSF1 (Homo sapiens, UniProt Q00613 1-529); conditions: protein: recombinant; tags: N-terminal GST; chain copies: 3; dsDNA, one strand shown
Sequence of HSF1 (Q00613 whole entry): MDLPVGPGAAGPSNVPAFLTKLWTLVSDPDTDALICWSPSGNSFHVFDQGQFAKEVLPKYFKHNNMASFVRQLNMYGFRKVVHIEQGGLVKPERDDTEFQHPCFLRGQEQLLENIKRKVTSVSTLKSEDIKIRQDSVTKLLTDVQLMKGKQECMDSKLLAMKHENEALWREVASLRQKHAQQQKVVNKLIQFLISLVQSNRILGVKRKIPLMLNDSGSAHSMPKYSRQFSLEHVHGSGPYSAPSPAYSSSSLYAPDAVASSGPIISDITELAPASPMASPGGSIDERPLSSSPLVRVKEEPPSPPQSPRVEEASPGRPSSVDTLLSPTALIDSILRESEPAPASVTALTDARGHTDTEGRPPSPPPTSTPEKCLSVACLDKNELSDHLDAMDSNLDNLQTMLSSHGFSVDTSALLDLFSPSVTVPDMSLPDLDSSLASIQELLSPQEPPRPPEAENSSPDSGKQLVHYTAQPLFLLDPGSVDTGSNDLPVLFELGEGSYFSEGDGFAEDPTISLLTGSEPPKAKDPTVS
In short: as §1

SPIC = target: T8, SPIC (Homo sapiens, UniProt Q8N5J4 1-248); conditions: protein: recombinant; tags: N-terminal GST; dsDNA, one strand shown
T8 sequence: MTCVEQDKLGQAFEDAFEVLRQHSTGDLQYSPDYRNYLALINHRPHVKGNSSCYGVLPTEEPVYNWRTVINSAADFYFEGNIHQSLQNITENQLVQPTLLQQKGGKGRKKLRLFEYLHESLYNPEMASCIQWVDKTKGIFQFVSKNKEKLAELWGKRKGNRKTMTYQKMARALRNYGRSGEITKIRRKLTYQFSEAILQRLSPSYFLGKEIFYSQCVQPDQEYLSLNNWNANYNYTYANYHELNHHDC
In short: as §1

ELF4 = ELF4 (Homo sapiens, UniProt Q99607 1-663); conditions: protein: recombinant; tags: N-terminal GST; dsDNA, one strand shown
Sequence of ELF4 (Q99607 whole entry): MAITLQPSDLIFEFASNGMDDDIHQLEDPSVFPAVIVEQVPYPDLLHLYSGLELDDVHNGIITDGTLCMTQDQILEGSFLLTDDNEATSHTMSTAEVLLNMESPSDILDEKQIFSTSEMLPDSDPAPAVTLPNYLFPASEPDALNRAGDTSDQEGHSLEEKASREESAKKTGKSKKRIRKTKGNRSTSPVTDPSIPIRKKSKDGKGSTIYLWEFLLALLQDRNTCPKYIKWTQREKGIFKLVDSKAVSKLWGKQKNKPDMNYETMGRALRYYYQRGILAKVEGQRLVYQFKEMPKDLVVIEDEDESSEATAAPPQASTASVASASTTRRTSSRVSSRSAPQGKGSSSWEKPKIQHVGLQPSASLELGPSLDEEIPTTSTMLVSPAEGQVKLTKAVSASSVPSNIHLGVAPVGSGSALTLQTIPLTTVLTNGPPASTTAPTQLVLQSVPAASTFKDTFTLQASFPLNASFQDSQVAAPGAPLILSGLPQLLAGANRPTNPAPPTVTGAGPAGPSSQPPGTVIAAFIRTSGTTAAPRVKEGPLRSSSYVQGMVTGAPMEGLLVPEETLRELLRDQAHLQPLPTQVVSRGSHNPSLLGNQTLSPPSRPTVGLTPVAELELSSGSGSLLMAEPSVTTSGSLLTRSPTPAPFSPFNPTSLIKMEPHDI
In short: as §1

ELK4 = target: T9, ELK4 (Homo sapiens, UniProt P28324-2 1-405); conditions: protein: recombinant; tags: N-terminal GST; dsDNA, one strand shown
T9 sequence: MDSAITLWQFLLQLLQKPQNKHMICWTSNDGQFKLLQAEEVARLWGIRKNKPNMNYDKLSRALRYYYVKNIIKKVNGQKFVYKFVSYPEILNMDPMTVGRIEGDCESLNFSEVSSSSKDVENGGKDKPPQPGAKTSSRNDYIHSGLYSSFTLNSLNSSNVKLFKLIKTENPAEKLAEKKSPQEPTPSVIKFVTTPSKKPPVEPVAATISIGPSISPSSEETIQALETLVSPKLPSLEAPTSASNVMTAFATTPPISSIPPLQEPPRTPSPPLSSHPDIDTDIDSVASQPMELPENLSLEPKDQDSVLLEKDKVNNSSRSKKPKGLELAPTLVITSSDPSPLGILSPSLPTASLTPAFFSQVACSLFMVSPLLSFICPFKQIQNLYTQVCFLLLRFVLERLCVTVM
In short: as §1

ETV2 = target: T10, ETV2 (Homo sapiens, UniProt O00321 1-342); conditions: protein: recombinant; tags: N-terminal GST; dsDNA, one strand shown
T10 sequence: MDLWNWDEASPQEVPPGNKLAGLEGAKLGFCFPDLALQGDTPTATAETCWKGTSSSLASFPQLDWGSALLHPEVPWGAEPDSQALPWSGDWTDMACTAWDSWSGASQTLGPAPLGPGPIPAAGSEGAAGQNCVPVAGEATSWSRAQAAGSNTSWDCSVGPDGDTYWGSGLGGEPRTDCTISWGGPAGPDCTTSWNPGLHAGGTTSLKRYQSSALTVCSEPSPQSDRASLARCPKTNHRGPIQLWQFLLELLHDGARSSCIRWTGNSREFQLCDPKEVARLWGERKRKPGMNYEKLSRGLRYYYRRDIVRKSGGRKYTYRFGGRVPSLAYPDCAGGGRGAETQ
In short: as §1

ELF3 = target: T11, ELF3 (Homo sapiens, UniProt P78545 1-371); conditions: protein: recombinant; tags: N-terminal GST; dsDNA, one strand shown
T11 sequence: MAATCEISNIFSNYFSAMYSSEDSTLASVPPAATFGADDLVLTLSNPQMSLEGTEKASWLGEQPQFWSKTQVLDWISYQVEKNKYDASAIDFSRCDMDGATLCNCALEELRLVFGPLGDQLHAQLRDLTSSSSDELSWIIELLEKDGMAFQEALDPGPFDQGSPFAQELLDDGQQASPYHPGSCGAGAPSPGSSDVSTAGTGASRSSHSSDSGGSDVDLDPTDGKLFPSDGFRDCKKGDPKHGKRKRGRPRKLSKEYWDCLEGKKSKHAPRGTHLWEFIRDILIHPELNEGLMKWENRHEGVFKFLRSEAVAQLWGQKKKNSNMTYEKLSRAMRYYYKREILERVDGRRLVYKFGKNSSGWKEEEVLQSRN
In short: as §1

ETV1 = ETV1 (Homo sapiens, UniProt P50549 1-477); conditions: protein: recombinant; tags: N-terminal GST; dsDNA, one strand shown
Sequence of ETV1 (P50549 whole entry): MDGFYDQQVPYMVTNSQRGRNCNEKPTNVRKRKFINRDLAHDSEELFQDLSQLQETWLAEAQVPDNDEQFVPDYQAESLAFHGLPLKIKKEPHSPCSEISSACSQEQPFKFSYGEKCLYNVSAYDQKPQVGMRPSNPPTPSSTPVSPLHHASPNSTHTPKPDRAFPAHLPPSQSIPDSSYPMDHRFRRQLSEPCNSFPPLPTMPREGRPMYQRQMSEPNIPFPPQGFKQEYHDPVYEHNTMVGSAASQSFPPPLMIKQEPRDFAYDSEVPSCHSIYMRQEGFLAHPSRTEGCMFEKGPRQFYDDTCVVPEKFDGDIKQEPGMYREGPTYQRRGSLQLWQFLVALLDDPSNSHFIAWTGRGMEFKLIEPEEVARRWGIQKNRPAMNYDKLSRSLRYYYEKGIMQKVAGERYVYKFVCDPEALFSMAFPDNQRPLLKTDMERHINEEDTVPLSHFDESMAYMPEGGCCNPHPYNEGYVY
In short: as §1

Sequence: AACATG
- binding signal (FLI1): 1.24 fold enrichment (6-mer frequency, TF over GST control)
- binding signal (ELK1): 1.21 fold enrichment (6-mer frequency, TF over GST control)
- binding signal (GABPA): 1.15 fold enrichment (6-mer frequency, TF over GST control)
- binding signal (ERG): 1.16 fold enrichment (6-mer frequency, TF over GST control)
- binding signal (ELF1): 1.22 fold enrichment (6-mer frequency, TF over GST control)
- binding signal (EHF): 1.05 fold enrichment (6-mer frequency, TF over GST control)
- binding signal (SPI1): 1.15 fold enrichment (6-mer frequency, TF over GST control)
- binding signal (SPIB): 1.16 fold enrichment (6-mer frequency, TF over GST control)
- binding signal (ELK3): 1.19 fold enrichment (6-mer frequency, TF over GST control)
- binding signal (FEV): 1.1 fold enrichment (6-mer frequency, TF over GST control)
- binding signal (ETV5): 1.23 fold enrichment (6-mer frequency, TF over GST control)
- binding signal (HSF1): 1.1 fold enrichment (6-mer frequency, TF over GST control)
- binding signal (SPIC): 1.28 fold enrichment (6-mer frequency, TF over GST control)
- binding signal (ELF4): 1.23 fold enrichment (6-mer frequency, TF over GST control)
- binding signal (ELK4): 1.25 fold enrichment (6-mer frequency, TF over GST control)
- binding signal (ETV2): 1.19 fold enrichment (6-mer frequency, TF over GST control)
- binding signal (ELF3): 1.26 fold enrichment (6-mer frequency, TF over GST control)
- binding signal (ETV1): 1.13 fold enrichment (6-mer frequency, TF over GST control)
